# High-throughput results from PubChem.
# A selection: hits, their analogues and other compounds. The true share with any hit is near 3.5%.
# TEAD-YAP inh – TEAD-YAP interaction inhibition; HEK-TIYL cells, TEAD-Gal4/YAP UAS-luciferase luminescence; inhibition, % at 9.12 µM; 640,000 tested, 1.4% active; AID 1259422; in the data active means inhibition above about 32%;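 further: 0% = median of test compound wells and 100% = reference inhibitor wells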
# FBW7 activator – human FBW7 E3 ligase activation, primary screen. 650,000 tested, 0.13% active. normalized activity (activation), % at 26.1 µM. AlphaScreen FBW7–phospho-cyclin E peptide binding, activator screen; in the data active means normalized activity above about 1.9%;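 further: purified mutant Fbw7 with reduced substrate affinity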
# GPR151 ag – activators of human GPR151; Q8TDV0; PathHunter beta-arrestin GPR151 cells, luminescence; activation, % at 11.2 µM; 650,000 tested, 1% active; in the data active means activation above about 4.9%;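 further: 0% = median of compound wells and 100% = cells with positive control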
# MITF inh – blocks human microphthalmia-associated transcription factor | O75030 | AlphaScreen MITF homodimerization, bead proximity signal | inhibition, % at 2.6 µM | 650,000 tested, 0.91% active | AID 1259374; in the data active means inhibition above about 50%;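 further: 0% = vehicle wells with protein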
# Target sequence (O75030 whole entry, looked up): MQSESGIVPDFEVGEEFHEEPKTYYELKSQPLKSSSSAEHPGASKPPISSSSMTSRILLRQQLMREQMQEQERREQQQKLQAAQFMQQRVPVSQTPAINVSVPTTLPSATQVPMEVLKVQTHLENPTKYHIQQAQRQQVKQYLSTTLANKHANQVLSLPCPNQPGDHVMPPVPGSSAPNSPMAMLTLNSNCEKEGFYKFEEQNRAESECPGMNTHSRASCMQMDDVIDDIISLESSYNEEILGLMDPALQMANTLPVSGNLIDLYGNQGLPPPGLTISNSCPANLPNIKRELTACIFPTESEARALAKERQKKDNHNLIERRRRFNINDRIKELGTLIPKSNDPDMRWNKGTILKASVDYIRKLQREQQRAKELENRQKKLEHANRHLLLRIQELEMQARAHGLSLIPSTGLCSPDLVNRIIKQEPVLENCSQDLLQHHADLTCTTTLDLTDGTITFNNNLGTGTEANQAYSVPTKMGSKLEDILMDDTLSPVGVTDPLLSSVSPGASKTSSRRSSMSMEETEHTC
# MITF inh conf – confirmation of human MITF inhibitors | shares compounds with MITF inh | AlphaScreen MITF homodimerization, biotin/His-MITF beads | inhibition, % at 2.6 µM | 4,700 tested, 16% active | AID 1259372;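 active means inhibition above a cutoff derived from the DMSO control wells, cut at about 28% in these data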;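 further: 0% = MITF dimer wells with DMSO only; inhibitors lower the bead chemiluminescence by keeping MITF from dimerizing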
# AS interf DR – AlphaScreen optical interference, dose response counter-screen; 480 tested, 6% active; shares compounds with MITF inh; AlphaScreen optical interference counterscreen, cell-free; IC50, µM; call rule not given here
# AS interf ctr – AlphaScreen optical interference, counter-screen. inhibition, % at 2.6 µM. shares compounds with MITF inh. LysRS AlphaScreen counterscreen, signal interference, triplicate. 4,700 tested, 7.6% active;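 active means inhibition above a cutoff derived from the DMSO control wells, cut at about 30% in these data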
# Numbers without * were called inactive; nt = no result given.
SMILES,TEAD-YAP inh,FBW7 activator,GPR151 ag,MITF inh,MITF inh conf,AS interf ctr,others
O=C(Nc1cccnc1)c1cc2n(n1)C(C(F)(F)F)CC(c1ccc(Br)cc1)N2 (stereo unspecified),-5.4,-0.1,-1.0,2.5,nt,nt,
Cc1cccc(NC(=O)CSc2nnc(CNC(=O)c3ccco3)n2-c2ccc(F)cc2)c1,2.4,-0.4,1.0,27.5,nt,nt,
OC(CNCCN1CCOCC1)COc1ccccc1 (stereo unspecified),-5.7,0.0,1.1,74.7*,4.0,1.9,
COc1cccn2c(C(=O)N3CC(C)CC(C)C3)c(C(F)(F)F)nc12 (stereo unspecified),-4.8,0.4,-1.1,17.6,nt,nt,
O=C(c1ccco1)N1CCN(c2nccn3c(-c4ccccc4CO)cnc23)CC1,-0.5,-0.3,-2.3,-7.5,nt,nt,
CCN1CCCC1CNCC(O)COc1ccccc1 (stereo unspecified),2.4,0.3,-0.8,55.6*,-12.1,-7.3,
CCOC(=O)c1[nH]c(C)c(C(=O)NCc2ccc(C)cc2)c1C,-0.7,0.0,1.2,-5.2,nt,nt,
CC(C)=C1C2C=CC1C1C(=O)N(c3cc(Cl)ccc3C)C(=O)C21 (stereo unspecified),-1.5,0.4,1.8,3.8,nt,nt,
COc1cc(OC)c(OC)cc1CN1CCN(Cc2ccncc2)CC1,4.7,-0.2,-1.4,79.7*,1.4,11.2,
O=C(Nc1ccccc1-c1ccccc1)C1CCCN1C(=O)Nc1ccccc1 (stereo unspecified),6.5,0.1,0.6,79.0*,11.6,16.4,
COc1ccc(-c2cc(NCCCN3CCCC3=O)ncn2)cc1,-11.0,0.1,-0.1,-3.0,nt,nt,
CCCC(=O)N1CCN(c2ccc(Nc3ccncc3)nn2)CC1,-3.0,-0.1,2.4,6.2,nt,nt,
CCOCCCNC1CCCN(c2nc(C)c3ccc(C)cc3n2)CC1 (stereo unspecified),-1.1,0.0,-1.6,5.1,nt,nt,
Oc1ccc(CCNc2ccnc(Nc3ccc(C(F)(F)F)cc3)n2)cc1,1.2,-0.2,2.0,-7.3,nt,nt,
Fc1ccc(-c2nnc3sc(CN4CCc5ccccc5C4)cn23)cc1,0.6,-0.1,0.5,14.5,nt,nt,
COC(=O)c1ccc(C(=S)NCC2(N3CCOCC3)CCCCC2)cc1,-1.6,-0.3,-0.7,-4.4,nt,nt,
O=C(N1CCCC1c1nc(-c2ccncc2)n[nH]1)C1(c2ccc(F)cc2)CCCC1 (stereo unspecified),5.4,-0.2,0.7,-7.9,nt,nt,
CN(C)N1C(=O)CC(Nc2ccc(I)cc2)C1=O (stereo unspecified),-2.2,0.0,1.0,-0.8,nt,nt,
Cc1ccc(-c2nnc3s/c(=C\c4ccco4)c(=O)n23)cc1,10.1,0.1,-1.0,63.6*,75.0*,-5.5,AS interf DR=>6.48
COCCNc1nc(-c2ccccc2F)nc2ccccc12,24.0,0.1,-0.2,9.1,nt,nt,
O=C(O)c1ccc(CNC(=O)c2cocc2C(=O)O)o1,-3.9,0.0,-0.6,55.0*,38.1*,6.9,AS interf DR=>7.32
O=C(COC(=O)c1ccc(O)cc1)NC1CCCCC1,11.4,-0.1,0.0,58.5*,-2.5,4.7,
O=C(CN1CCN(Cc2nc3ccccc3[nH]2)CC1)N1CCCc2ccccc21,9.4,-0.4,-1.5,91.0*,0.8,23.8,
NCCNCCOCCOc1cccc(Cl)c1Cl,1.0,-0.1,-1.3,51.0*,10.3,21.7,
Cc1ccc2nc(N3CCC(NCCc4ccccc4F)CC3)nc(C)c2c1,12.3,0.4,0.6,72.6*,-11.5,-7.2,
SMILES,TEAD-YAP inh,FBW7 activator,GPR151 ag,MITF inh,MITF inh conf,AS interf ctr,others
C/C=C/c1ccc(OCCOCCN2CCCC(C)C2)c(OC)c1 (stereo unspecified),4.9,-0.3,-0.7,52.9*,3.6,-1.2,
NC(=O)c1ccc2nc(-c3cccs3)sc2c1,33.3*,0.1,-7.7,72.5*,60.0*,6.1,AS interf DR=>6.18
COCCNCCOCCOc1cccc(Cl)c1Cl,-1.4,0.5,-0.8,26.0,nt,nt,
O=C1N[C@@H](CSCc2ccccc2)C(=O)N2CCN(C(=O)NCc3ccccc3)C[C@H]12,11.0,0.1,-1.0,80.3*,73.3*,-14.0,AS interf DR=>6.48
O=C(c1cccc(F)c1)N1CCN(c2ccc([N+](=O)[O-])c(NCc3ccccc3)c2)CC1,-7.6,-0.2,0.3,2.9,nt,nt,
c1ccc2c(OCCOCCNCCN3CCOCC3)cccc2c1,5.6,0.1,1.2,52.4*,7.2,20.5,
COC(=O)c1c(NC(=S)Nc2cnccn2)sc2c1CCC(C)C2 (stereo unspecified),-2.2,-0.2,1.6,1.4,nt,nt,
Fc1ccc2c(c1)nc(N1CCCCC1)c1nccn12,-9.6,-0.2,-0.6,-5.0,nt,nt,
CC(CC(=O)Nc1ccccc1)NC1CCN(Cc2ccccc2)CC1 (stereo unspecified),-0.1,0.0,0.5,66.4*,15.1,9.6,
Cc1cc(C)nc(SCC(=O)N(c2ccc(F)cc2)c2nccs2)n1,-10.8,0.0,0.7,6.3,nt,nt,
C=CCOc1ccc2c3c(c(=O)oc2c1C)CCC3,-27.1,0.6,-1.5,54.4*,12.4,14.1,
COc1cc(C(C)=O)ccc1OCCOCCN1CCN(Cc2ccccc2)CC1,5.8,0.5,2.6,86.6*,5.0,11.8,
O=C(NCc1ccc2c(c1)OCO2)C1CCC(CNc2nc(=S)[nH]c3ccccc23)CC1 (stereo unspecified),0.1,0.3,0.3,57.0*,-12.9,-5.0,
CCN1CCN(CC(=O)N/N=C/c2ccc(Cl)cc2)CC1,9.9,0.5,-0.2,46.5,nt,nt,
Cc1ccc(CN2CCC(C(=O)NC(C)C)CC2)cc1,8.1,0.3,-0.9,64.7*,-5.5,-4.5,
COc1cc(CN2CCN(C/C=C/c3ccccc3)CC2)cc(OC)c1OC,-5.3,0.2,-1.3,67.2*,1.6,12.6,
NC(C(=O)N1CCC(Nc2ccc3[nH]ncc3c2)CC1)c1ccc(Cl)cc1 (stereo unspecified),-3.5,-0.5,-0.7,74.4*,13.0,23.5,
CCOc1ccccc1CN(C)CCc1ccccn1,1.6,-0.2,-1.2,88.8*,-6.9,14.6,
Cc1cc(Cl)c(OCCCN2CCNCC2)c(Br)c1,0.6,-0.4,2.3,46.7,nt,nt,
O=C(NCCCNCCCNC(=O)c1ccc(/C=N/O)nc1)c1ccc(/C=N/O)nc1,-3.2,-0.7,1.4,68.7*,49.0*,100.3*,
O=C(COc1cccc(F)c1)Nc1nc2ccccc2[nH]1,-44.5,-0.1,0.7,0.5,nt,nt,
Cc1ccc(Cl)c(OCCCN2CCOCC2)c1,-13.3,-0.1,0.1,54.5*,13.1,14.2,
C=CC1=C(C(=O)O)N2C(=O)[C@@H](NC(=O)/C(=N\O)c3csc(N)n3)[C@H]2SC1 (stereo in doubt),-8.3,-0.2,0.9,58.8*,58.9*,46.2*,
COc1cccc(NC(=O)CCC2CCN(C(=O)c3ccnn3C)CC2)c1,-1.6,0.1,0.5,-6.3,nt,nt,
COC(=O)c1ccccc1NC(=O)COc1ccc(F)cc1,3.1,0.2,-1.9,0.0,nt,nt,
C/C=C/c1ccc(OCCOCCNC(C)CC)c(OC)c1 (stereo unspecified),4.5,-0.2,-0.1,70.3*,4.6,3.7,
Nn1c(SCC(=O)Nc2ccc(OCc3ccccc3)cc2)nnc1-c1cccnc1,-66.2,-0.1,1.8,6.6,nt,nt,
